This note sets out measurements from PubChem BioAssay.

The test system of assay [1] is Wnt5a (protein binding on small-molecule microarray). Kind of assay: Wnt5a binders on small-molecule microarray, primary screen, biophysical, 635/667 nm fluorescence (AID 1142).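 Further: fluorescence read at 667 nm with signal to noise per printed feature.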 The following applies: 635 nm fluorescence, higher = more signal.
A short description of assay [2]: cell viability in Huh7 cells, primary screen, cytotoxicity control for HCV replication inhibitor project, CellTiter-Glo luminescence, basal, 48 h (AID 1143).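 Further: Huh7 hepatoma cells carrying a hepatitis C replication reporter with no stimulus; test concentration not given here.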 The following applies: Huh7 HCV replicon, higher = more signal, called active from +8 up or from −8 down.
The nature of assay [3]: P. aeruginosa biofilm formation inhibitors, primary screen, PAO1 strain, BacTiter-Glo luminescence, LB-PBS (AID 1144). To be noted: 12 h, higher = more signal.
The nature of assay [4]: CREB reporter modulators without forskolin, primary screen, cell-based, PC12, CRE-LacZ reporter, unstimulated (AID 1145). The following applies: no forskolin, luminescence, 4.5 h, higher = more signal, called active from +8 up or from −8 down.
The nature of assay [5]: CREB reporter modulators under forskolin, primary screen, cell-based, PC12, CRE-LacZ reporter, forskolin-stimulated (AID 1146).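 Further: PC12 cells with 6xCRE LacZ reporter stimulated by forskolin 10 µM; beta-galactosidase reporter signal reflecting CREB driven transcription.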 The following applies: luminescence, 4.5 h, higher = more signal, called active from +8 up or from −8 down.
Assay [6] concerns the target Streptavidin (Streptomyces avidinii) (UniProt P22629). Kind of assay: streptavidin binders on small-molecule microarray, primary screen, artefact control for SMM compound annotation, biophysical, 635/667 nm fluorescence (AID 1147).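 Further: signal reflects streptavidin binding to arrayed compounds as a control protein.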 To be noted: streptavidin binding, higher = more signal.
Assay [7] in a line: small-molecule binders of probe aInhba, primary screen, biochemical, small-molecule microarray, 635/667 nm fluorescence (AID 1148).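 Further: score merges 667nm spot fluorescence with signal-to-noise for antibody binding to printed compounds.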 To be noted: higher = more signal.
In assay [8] the target is Torsin-1A (Homo sapiens) (UniProt O14656). Kind of assay: torsin A binders from cell lysate, primary screen, small-molecule microarray, wild-type, 635/667 nm (AID 1149). The following applies: COS7 hTOR1A-WT lysate, 635 nm fluorescence, higher = more signal.
Assay [9] shares this target. Kind of assay: small-molecule binders of mutant TOR1A in lysate, primary screen, cell lysate, small-molecule microarray, COS7 lysate, 635/667 nm fluorescence (AID 1150).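 Further: score pools 667 nm emission and signal to noise measuring lysate protein binding.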 The following applies: COS7 hTOR1A mutant lysate, 635 nm fluorescence, higher = more signal.
Assay [10] concerns Sonic hedgehog protein (Shh). The assay can be described thus: small-molecule binders of Shh protein, primary screen, biochemical, small-molecule microarray, 635/667 nm fluorescence (AID 1151).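 Further: Shh protein binding to compounds spotted on small-molecule microarray slides; score combines spot fluorescence intensity with signal-to-noise across triplicate slides.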 The following applies: small-molecule microarray binding, 635 nm fluorescence; higher = more signal.
A short description of assay [11]: E. coli DRC41 culture turbidity changes, primary screen, E. coli filamentation inducer project, strain DRC41, OD650, 48 h (AID 1152).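 Further: E. coli MC1000 strain DRC41 lacking acrAB efflux pump and sulA.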 The following applies: E. coli DRC41 (acrAB sulA), higher = more signal, called active from +8 up or from −8 down.
Assay [12] in a line: small-molecule binders of probe aLefty1, primary screen, biochemical, small-molecule microarray, 635/667 nm fluorescence (AID 1153).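 Further: score merges spot fluorescence with signal-to-noise ratio from the scanned slide images.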 The following applies: higher = more signal.
The nature of assay [13]: PSAC antagonists in infected red cells, primary screen, cell-based, P. falciparum Indochina, OD700, 1 h (AID 1154). To be noted: P. falciparum Indochina infected RBC osmotic lysis, higher = more signal, called active from +8 up or from −8 down.
Assay [14] is described as follows: PSAC antagonists in infected red cells, primary screen, cell-based, P. falciparum Indochina, OD700, 2 h (AID 1155).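 Further: lysis reports solute entry through the parasite surface anion channel PSAC; channel blockers reduce lysis of infected cells.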 The following applies: P. falciparum Indochina infected erythrocytes, osmotic lysis OD700; higher = more signal, called active from +8 up or from −8 down.
Assay [15] in a line: osmotic lysis modulators in infected erythrocytes, primary screen, PSAC antagonist project, cell-based, P. falciparum Indochina, OD700, 3 h (AID 1156). The following applies: higher = more signal, called active from +8 up or from −8 down.
Assay [16] in a line: PSAC antagonists in infected red cells, primary screen, cell-based, P. falciparum Indochina, OD700, 18 h (AID 1157). The following applies: P. falciparum Indochina infected erythrocytes, osmotic lysis OD700, 18 h; higher = more signal, called active from +8 up or from −8 down.
Assay [17] is described as follows: modulators of S6 phosphorylation in cells, primary screen, cell-based, A549, cytoblot, luminescence, serum-stimulated (AID 1158).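 Further: serum-stimulated A549 lung adenocarcinoma cells; signal is phosphorylated S6 detected by cytoblot immunostaining with HRP secondary.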 To be noted: A549 phospho-S6 cytoblot, 5 h, higher = more signal.
In assay [18] the target is NADPH oxidase 2 (Homo sapiens) (UniProt P04839). The assay can be described thus: NOX2-dependent H2O2 signal modulators, primary screen, NOX inhibitor project, cell-based, HEK293-NOX2, PMA-stimulated, Amplex Red fluorescence (AID 1159). Further: test concentration not given here. To be noted: 45 min, higher = more signal, called active from +8 up or from −8 down.
For assay [19], the target named is NADPH oxidase 4 (Homo sapiens) (UniProt Q9NPH5). The assay can be described thus: NOX4-dependent H2O2 signal modulators, primary screen, NOX inhibitor project, cell-based, HEK293-NOX4, tetracycline-induced, Amplex Red fluorescence (AID 1160). To be noted: 45 min, higher = more signal, called active from +8 up or from −8 down.
Assay [20] addresses NADPH oxidase 5 (Homo sapiens) (UniProt Q96PH1). Kind of assay: NOX5-dependent H2O2 signal modulators, primary screen, NOX inhibitor project, cell-based, HEK293-NOX5, Amplex Red fluorescence (AID 1161). The following applies: HEK293-NOX5, ionomycin, 45 min, higher = more signal.

Molecules are shown by their SMILES. Calls of active or inactive are those of the source. Unless noted, how the calls were made is not given here.

Sequence of NADPH oxidase 4 (Homo sapiens) (Q9NPH5 whole entry, looked up): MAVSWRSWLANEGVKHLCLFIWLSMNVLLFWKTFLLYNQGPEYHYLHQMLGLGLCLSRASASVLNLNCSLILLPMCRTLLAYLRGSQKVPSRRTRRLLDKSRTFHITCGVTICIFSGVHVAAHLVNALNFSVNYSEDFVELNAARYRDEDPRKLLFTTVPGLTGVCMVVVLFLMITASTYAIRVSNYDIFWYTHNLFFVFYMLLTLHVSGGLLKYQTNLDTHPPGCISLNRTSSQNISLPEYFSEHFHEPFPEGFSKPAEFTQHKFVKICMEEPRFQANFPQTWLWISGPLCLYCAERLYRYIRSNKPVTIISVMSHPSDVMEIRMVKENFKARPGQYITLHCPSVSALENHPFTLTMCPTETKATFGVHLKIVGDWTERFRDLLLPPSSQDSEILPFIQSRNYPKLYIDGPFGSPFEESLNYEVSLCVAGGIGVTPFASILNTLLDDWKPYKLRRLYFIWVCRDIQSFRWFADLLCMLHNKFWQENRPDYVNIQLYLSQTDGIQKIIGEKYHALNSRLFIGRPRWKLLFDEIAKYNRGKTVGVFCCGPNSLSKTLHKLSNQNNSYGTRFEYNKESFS
Sequence of NADPH oxidase 2 (Homo sapiens) (P04839 whole entry, looked up): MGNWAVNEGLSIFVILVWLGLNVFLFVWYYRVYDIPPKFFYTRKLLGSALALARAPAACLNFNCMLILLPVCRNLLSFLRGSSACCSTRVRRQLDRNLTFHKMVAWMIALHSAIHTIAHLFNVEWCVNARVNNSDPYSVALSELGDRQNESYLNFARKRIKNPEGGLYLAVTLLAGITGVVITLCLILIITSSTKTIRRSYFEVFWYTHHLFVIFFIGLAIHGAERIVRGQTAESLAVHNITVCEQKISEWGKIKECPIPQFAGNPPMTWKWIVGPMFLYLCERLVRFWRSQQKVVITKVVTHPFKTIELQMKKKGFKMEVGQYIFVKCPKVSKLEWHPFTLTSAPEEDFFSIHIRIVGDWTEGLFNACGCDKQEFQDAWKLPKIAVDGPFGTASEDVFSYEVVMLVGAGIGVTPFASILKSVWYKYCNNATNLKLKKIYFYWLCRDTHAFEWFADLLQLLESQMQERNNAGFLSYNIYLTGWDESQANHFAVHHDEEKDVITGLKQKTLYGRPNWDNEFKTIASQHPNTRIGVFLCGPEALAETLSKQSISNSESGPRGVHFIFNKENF
Sequence of NADPH oxidase 5 (Homo sapiens) (Q96PH1 whole entry, looked up): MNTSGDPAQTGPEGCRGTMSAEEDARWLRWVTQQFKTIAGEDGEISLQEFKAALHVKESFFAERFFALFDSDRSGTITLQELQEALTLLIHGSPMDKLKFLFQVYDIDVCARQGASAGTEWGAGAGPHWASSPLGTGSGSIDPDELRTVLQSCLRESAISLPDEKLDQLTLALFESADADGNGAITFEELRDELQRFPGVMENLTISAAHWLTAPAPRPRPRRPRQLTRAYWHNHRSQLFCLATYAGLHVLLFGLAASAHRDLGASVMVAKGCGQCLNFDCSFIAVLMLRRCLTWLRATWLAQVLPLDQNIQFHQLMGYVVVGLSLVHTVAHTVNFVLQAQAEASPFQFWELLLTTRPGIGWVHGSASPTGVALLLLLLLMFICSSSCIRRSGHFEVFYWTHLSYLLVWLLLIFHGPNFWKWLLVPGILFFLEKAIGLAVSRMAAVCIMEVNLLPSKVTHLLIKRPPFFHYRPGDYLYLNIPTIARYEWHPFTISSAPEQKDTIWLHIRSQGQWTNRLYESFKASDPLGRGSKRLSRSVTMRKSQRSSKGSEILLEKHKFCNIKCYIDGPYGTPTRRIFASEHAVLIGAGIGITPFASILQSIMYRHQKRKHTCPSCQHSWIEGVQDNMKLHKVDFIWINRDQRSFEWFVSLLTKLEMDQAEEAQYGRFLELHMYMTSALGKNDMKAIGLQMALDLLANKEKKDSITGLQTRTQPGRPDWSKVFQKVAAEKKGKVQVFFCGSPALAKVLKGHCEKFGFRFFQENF
Sequence of Torsin-1A (Homo sapiens) (O14656 whole entry, looked up): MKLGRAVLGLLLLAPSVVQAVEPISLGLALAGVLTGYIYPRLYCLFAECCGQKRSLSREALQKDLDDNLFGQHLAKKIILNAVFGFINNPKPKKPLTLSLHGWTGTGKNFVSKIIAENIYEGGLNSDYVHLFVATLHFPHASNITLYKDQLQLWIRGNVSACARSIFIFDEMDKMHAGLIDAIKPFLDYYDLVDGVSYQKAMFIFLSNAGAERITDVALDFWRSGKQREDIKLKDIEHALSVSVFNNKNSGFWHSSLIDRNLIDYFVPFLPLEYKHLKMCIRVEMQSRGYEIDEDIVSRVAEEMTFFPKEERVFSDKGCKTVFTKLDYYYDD
Sequence of Streptavidin (Streptomyces avidinii) (P22629 whole entry, looked up): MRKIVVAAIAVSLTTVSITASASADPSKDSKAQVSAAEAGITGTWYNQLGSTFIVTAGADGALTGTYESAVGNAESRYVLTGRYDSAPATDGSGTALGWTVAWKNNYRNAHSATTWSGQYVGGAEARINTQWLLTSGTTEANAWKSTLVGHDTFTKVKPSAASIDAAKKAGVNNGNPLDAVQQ

Take `COC(=O)[C@@]1(Cc2ccccc2)[C@H]2c3cc(C(=O)N4CCCC4)n(Cc4ccccn4)c3C[C@H]2CN1C(=O)c1ccccc1`: the composite z-score in [1] was 1.25; in assay [6], 1.02; in [7] it was 0.74; in the assay with Torsin-1A (Homo sapiens) [8], 0.671; with Torsin-1A (Homo sapiens) [9], 1.91; in [10], -0.369. This compound came in with a composite z-score in assay [12] of 1.27. The z-score was -1.5 (inactive) in [2]; -1.42 (inactive) in assay [3]; 0.201 (inactive) in assay [4]; 1.06 (inactive) in assay [5]; -1.04 (inactive) in [11]; 2.24 (inactive) in assay [13]. Further, the z-score was 0.278 (inactive) in assay [14]; 2.27 (inactive) in assay [15]; 1.03 (inactive) in assay [16]; 0.741 in [17]; 0.401 (inactive) in assay [18]; -1.83 (inactive) in [19]. Besides, the z-score in assay [20] was -3.72.
For `CCCC[C@H]1OB(O)C[C@H]2C1=C(C)C[C@H]1C(=O)N(C)C(=O)[C@H]12`, the composite z-score in assay [1] was 0.224; in assay [6], -0.174; in assay [7], -0.0221; with Torsin-1A (Homo sapiens) [8], 0.697; with Torsin-1A (Homo sapiens) [9] it was -0.102; in assay [10] it was 0.948. For the same compound, the composite z-score in assay [12] was -0.147. In addition, the z-score was 0.0813 (inactive) in [2]; -0.0729 (inactive) in [3]; -0.237 (inactive) in [4]; 1.23 (inactive) in [5]; -0.908 (inactive) in [11]; 0.39 (inactive) in assay [13]. In addition, the z-score in assay [14] was -0.123 (inactive); in assay [15], -0.974 (inactive); in [16], 0.0834 (inactive); in assay [17], 0.292; in assay [18], -0.76 (inactive); in assay [19] it was 0.332 (inactive). The compound also returned a z-score in assay [20] of -0.235.
With `C=CCC(OC(C)=O)[C@@H]1[C@@H](N(Cc2cc3ccccc3o2)C(=O)Cc2ccc(F)cc2)c2cc(OCCCO)ccc2N1C(=O)Cc1ccc(OC)cc1` (stereo not given in full), the composite z-score is -0.368 in assay [1]; 0.0444 in assay [6]; -0.045 in assay [7]; -0.499 in the assay with Torsin-1A (Homo sapiens) [8]; -0.522 with Torsin-1A (Homo sapiens) [9]; 0.603 in assay [10]. Also, the composite z-score in assay [12] is -0.06. For the same compound, the z-score is -0.276 (inactive) in [2]; 0.00133 (inactive) in assay [3]; 1.27 (inactive) in assay [4]; 0.515 (inactive) in assay [5]; -0.778 (inactive) in [11]; 1.05 (inactive) in [13]. In addition, the z-score is 0.172 (inactive) in [14]; -0.67 (inactive) in assay [15]; -0.133 (inactive) in assay [16]; -0.597 in assay [17]; 0.2 (inactive) in assay [18]; 0.727 (inactive) in [19]. Also, the z-score in [20] is -0.743.
For `COc1ccc(O[C@H]2C=C[C@@H](c3ccccc3)O[C@@H]2COC(=O)CCC(C)=NOC(C)CN2CCCCc3nc(C)c(C)cc32)cc1` (stereo not given in full), the composite z-score in [1] is -0.133; in assay [6], 0.095; in [7], -0.0719; with Torsin-1A (Homo sapiens) [8] it was -0.406; with Torsin-1A (Homo sapiens) [9], -0.489; in [10] it was -0.0679. The composite z-score in assay [12] was -0.584. Also, the z-score in assay [2] was -0.622 (inactive); in assay [3], -0.28 (inactive); in [4] it was -0.817 (inactive); in [5] it was 0.287 (inactive); in assay [11] it was 0.233 (inactive); in assay [13], 21.7 (active). Besides, the z-score in assay [14] was 3.58 (inactive); in [15], 1.68 (inactive); in assay [16], 1.15 (inactive); in [17], -0.0603; in [18], -2.04 (inactive); in assay [19] it was -0.369 (inactive). Also, the z-score in assay [20] is -0.824.
